Of roughly 8,800 targets only a part is listed; those with a hit were picked by preference. About 0.5% of all pairs of compound and target were hits.
Key:
Assay in all cases: log2 fold change, soluble protein after heating vs DMSO (PISA); higher = thermal stabilisation; K562 lysate, 10 uM; active = over 0.2 and 3.5 SD of the protein, either way, in both replicates (recomputed)
nilotinib = compound: Cc1cn(-c2cc(NC(=O)c3ccc(C)c(Nc4nccc(-c5cccnc5)n4)c3)cc(C(F)(F)F)c2)cn1 [nilotinib]
How it was run: (§1)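 Quantification was by TMTpro 16plex LC-MS/MS with equalised channel sums, applied to the supernatant after 21,000xg for 90 min. Samples were crude K562 extract at 1 mg/mL protein in PBS pH 7.4 with 1 mM MgCl2, treated with 10 μM compound for 30 min, heated for 3 min across 48°C-58°C, pooled and brought to 0.5% NP-40 at 4°C. Values are log-two fold changes in thermal stability relative to solvent controls, from duplicates.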

[1] = compound: Cc1nc(Nc2n[nH]c3c2CN(C(=O)N[C@H](CN(C)C)c2ccccc2)C3(C)C)c2sccc2n1
How it was run: as §1

dasatinib = compound: Cc1nc(Nc2ncc(C(=O)Nc3c(C)cccc3Cl)s2)cc(N2CCN(CCO)CC2)n1 [dasatinib]
How it was run: as §1

[2] = compound: Cc1ncc(-c2ccnc(Nc3ccc(S(C)(=O)=O)cc3)n2)n1C(C)C
How it was run: as §1

[3] = compound: Cn1cc(-c2ccc3c(c2)CCN3C(=O)Cc2cccc(C(F)(F)F)c2)c2c(N)ncnc21
How it was run: as §1

quisinostat = compound: Cn1cc(CNCC2CCN(c3ncc(C(=O)NO)cn3)CC2)c2ccccc21 [quisinostat]
How it was run: as §1

tipifarnib = compound: Cn1cncc1[C@@](N)(c1ccc(Cl)cc1)c1ccc2c(c1)c(-c1cccc(Cl)c1)cc(=O)n2C [tipifarnib]
How it was run: as §1

[4] = compound: NC(=O)Nc1cc(-c2cccc(F)c2)sc1C(=O)N[C@H]1CCCNC1
How it was run: as §1

[5] = compound: NC(=O)c1cnc(N[C@@H]2CCCC[C@@H]2N)nc1Nc1cccc(-n2nccn2)c1
How it was run: as §1

[6] = compound: NC1(c2ccc(-c3nc4ccn5c(=O)[nH]nc5c4cc3-c3ccccc3)cc2)CCC1
How it was run: as §1

Measured: log2 fold change

CHML (UniProt P26374)
inactive: nilotinib -0.001 | [1] 0.013 | dasatinib 0.035 | [2] -0.011 | [3] -0.001 | quisinostat 0 | tipifarnib -0.031 | [4] -0.015 | [5] -0.008 | [6] 0.002

CLPB isoform 2 (UniProt Q9H078)
Sequence of UniProt Q9H078 (Q9H078 whole entry, looked up): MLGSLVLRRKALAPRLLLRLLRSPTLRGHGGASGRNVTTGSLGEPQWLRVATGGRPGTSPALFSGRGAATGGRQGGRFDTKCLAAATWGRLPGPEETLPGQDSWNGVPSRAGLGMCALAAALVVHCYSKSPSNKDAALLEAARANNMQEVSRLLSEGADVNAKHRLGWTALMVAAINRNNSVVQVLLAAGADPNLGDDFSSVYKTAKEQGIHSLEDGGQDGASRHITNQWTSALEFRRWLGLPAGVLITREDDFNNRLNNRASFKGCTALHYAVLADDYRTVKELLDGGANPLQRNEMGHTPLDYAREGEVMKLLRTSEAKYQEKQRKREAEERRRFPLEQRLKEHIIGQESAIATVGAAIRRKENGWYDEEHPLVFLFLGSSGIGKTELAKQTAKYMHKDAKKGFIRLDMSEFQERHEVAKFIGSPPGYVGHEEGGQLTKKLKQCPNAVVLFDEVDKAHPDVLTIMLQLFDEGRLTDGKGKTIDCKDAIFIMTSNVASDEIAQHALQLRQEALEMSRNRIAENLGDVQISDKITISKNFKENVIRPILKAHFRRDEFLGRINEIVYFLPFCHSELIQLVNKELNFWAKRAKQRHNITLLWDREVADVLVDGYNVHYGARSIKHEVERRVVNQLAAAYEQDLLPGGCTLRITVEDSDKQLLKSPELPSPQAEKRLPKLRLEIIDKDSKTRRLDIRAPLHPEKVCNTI
inactive: nilotinib -0.011 | [1] -0.003 | dasatinib 0.076 | [2] -0.03 | [3] 0.018 | quisinostat 0.008 | tipifarnib -0.004 | [4] 0.005 | [5] 0.031 | [6] -0.016

DCTN1 (UniProt Q14203)
inactive: nilotinib 0.008 | [1] -0.005 | dasatinib -0.025 | [2] 0.012 | [3] 0.017 | quisinostat 0.001 | tipifarnib -0.001 | [4] 0.011 | [5] 0.009 | [6] -0.007

DDX39A (UniProt O00148)
inactive: nilotinib -0.002 | [1] 0.02 | dasatinib 0.001 | [2] 0.007 | [3] 0.06 | quisinostat -0.018 | tipifarnib -0.053 | [4] 0.075 | [5] 0.036 | [6] -0.013

CHURC1 isoform 2 (UniProt Q8WUH1)
Sequence of UniProt Q8WUH1 (Q8WUH1 whole entry, looked up): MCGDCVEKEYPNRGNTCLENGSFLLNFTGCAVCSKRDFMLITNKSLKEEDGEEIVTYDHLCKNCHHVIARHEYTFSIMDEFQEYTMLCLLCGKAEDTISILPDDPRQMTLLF
inactive: nilotinib 0.055 | [1] -0.029 | dasatinib 0.016 | [2] -0.09 | [3] -0.001 | quisinostat -0.074 | tipifarnib 0.027 | [4] 0.018 | [5] -0.041 | [6] -0.083

CKAP2 (UniProt Q8WWK9)
Sequence of UniProt Q8WWK9 (Q8WWK9 whole entry, looked up): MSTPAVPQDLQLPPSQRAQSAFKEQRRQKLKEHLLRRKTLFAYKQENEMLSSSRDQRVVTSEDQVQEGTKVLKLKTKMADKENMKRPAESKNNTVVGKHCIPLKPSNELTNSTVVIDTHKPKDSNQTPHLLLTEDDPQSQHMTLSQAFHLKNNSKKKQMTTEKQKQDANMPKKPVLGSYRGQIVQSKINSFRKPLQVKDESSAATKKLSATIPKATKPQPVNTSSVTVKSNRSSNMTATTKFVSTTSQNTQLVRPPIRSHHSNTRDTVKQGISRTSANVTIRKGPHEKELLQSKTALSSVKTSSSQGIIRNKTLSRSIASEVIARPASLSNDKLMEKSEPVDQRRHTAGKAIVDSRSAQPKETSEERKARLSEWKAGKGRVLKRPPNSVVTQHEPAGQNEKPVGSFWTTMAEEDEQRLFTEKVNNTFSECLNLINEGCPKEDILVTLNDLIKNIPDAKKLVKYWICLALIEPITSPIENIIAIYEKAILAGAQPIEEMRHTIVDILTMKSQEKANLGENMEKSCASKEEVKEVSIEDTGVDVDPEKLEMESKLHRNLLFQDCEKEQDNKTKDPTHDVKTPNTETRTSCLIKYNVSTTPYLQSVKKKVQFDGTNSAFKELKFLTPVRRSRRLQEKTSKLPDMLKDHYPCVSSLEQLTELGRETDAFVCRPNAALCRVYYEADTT
inactive: nilotinib 0.075 | [1] 0.07 | dasatinib 0.004 | [2] 0.036 | [3] -0.014 | quisinostat -0.098 | tipifarnib -0.053 | [4] -0.015 | [5] -0.049 | [6] -0.023

CIP2A (UniProt Q8TCG1)
inactive: nilotinib -0.006 | [1] 0.02 | dasatinib -0.107 | [2] 0.024 | [3] 0.054 | quisinostat -0.123 | tipifarnib 0.01 | [4] 0.019 | [5] 0.032 | [6] -0.014

CSK (UniProt P41240)
Sequence of UniProt P41240 (P41240 whole entry, looked up): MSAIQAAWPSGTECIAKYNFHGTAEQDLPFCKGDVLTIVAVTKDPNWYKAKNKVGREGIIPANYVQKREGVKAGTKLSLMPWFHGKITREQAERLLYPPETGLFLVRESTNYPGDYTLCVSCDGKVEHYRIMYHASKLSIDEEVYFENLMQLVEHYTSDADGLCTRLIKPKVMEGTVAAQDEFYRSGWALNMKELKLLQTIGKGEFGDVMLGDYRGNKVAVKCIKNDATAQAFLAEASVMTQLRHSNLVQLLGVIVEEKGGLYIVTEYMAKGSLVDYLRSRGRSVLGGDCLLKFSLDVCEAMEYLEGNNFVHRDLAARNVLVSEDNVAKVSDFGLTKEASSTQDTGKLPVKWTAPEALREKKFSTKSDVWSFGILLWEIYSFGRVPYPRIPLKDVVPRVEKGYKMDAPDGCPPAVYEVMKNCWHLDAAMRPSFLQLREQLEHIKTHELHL
active: dasatinib 0.578 | [4] 0.646
inactive: nilotinib 0.144 | [1] 0.125 | [2] 0.002 | [3] 0.102 | quisinostat -0.08 | tipifarnib -0.041 | [5] 0.071 | [6] -0.043

COQ9 (UniProt O75208)
Sequence of UniProt O75208 (O75208 whole entry, looked up): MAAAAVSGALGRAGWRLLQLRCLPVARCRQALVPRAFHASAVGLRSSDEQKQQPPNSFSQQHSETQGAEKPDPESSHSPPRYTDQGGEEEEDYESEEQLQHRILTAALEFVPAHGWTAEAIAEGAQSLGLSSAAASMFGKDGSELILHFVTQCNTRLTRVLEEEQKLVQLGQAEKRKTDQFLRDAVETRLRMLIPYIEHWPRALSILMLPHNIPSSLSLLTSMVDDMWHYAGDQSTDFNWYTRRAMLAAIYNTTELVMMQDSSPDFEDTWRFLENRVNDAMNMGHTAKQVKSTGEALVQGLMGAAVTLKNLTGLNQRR
inactive: nilotinib 0.021 | [1] 0.03 | dasatinib -0.021 | [2] 0 | [3] -0.007 | quisinostat 0.036 | tipifarnib -0.016 | [4] 0 | [5] 0.002 | [6] -0.018

CIAO2A (UniProt Q9H5X1)
Sequence of UniProt Q9H5X1 (Q9H5X1 whole entry, looked up): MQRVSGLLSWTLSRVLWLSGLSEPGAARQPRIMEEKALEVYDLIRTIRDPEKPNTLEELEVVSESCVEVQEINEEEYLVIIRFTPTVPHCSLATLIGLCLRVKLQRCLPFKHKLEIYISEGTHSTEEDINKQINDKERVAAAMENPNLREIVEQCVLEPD
inactive: nilotinib -0.018 | [1] 0.033 | dasatinib -0.037 | [2] -0.074 | [3] 0.011 | quisinostat 0.011 | tipifarnib -0.067 | [4] -0.004 | [5] -0.027 | [6] -0.038

CIC (UniProt I3L2J0)
inactive: nilotinib 0.045 | [1] 0.024 | dasatinib 0 | [2] 0.001 | [3] 0.006 | quisinostat 0.027 | tipifarnib -0.087 | [4] -0.053 | [5] -0.073 | [6] 0.014

DICER1 (UniProt Q9UPY3)
Sequence of UniProt Q9UPY3 (Q9UPY3 whole entry, looked up): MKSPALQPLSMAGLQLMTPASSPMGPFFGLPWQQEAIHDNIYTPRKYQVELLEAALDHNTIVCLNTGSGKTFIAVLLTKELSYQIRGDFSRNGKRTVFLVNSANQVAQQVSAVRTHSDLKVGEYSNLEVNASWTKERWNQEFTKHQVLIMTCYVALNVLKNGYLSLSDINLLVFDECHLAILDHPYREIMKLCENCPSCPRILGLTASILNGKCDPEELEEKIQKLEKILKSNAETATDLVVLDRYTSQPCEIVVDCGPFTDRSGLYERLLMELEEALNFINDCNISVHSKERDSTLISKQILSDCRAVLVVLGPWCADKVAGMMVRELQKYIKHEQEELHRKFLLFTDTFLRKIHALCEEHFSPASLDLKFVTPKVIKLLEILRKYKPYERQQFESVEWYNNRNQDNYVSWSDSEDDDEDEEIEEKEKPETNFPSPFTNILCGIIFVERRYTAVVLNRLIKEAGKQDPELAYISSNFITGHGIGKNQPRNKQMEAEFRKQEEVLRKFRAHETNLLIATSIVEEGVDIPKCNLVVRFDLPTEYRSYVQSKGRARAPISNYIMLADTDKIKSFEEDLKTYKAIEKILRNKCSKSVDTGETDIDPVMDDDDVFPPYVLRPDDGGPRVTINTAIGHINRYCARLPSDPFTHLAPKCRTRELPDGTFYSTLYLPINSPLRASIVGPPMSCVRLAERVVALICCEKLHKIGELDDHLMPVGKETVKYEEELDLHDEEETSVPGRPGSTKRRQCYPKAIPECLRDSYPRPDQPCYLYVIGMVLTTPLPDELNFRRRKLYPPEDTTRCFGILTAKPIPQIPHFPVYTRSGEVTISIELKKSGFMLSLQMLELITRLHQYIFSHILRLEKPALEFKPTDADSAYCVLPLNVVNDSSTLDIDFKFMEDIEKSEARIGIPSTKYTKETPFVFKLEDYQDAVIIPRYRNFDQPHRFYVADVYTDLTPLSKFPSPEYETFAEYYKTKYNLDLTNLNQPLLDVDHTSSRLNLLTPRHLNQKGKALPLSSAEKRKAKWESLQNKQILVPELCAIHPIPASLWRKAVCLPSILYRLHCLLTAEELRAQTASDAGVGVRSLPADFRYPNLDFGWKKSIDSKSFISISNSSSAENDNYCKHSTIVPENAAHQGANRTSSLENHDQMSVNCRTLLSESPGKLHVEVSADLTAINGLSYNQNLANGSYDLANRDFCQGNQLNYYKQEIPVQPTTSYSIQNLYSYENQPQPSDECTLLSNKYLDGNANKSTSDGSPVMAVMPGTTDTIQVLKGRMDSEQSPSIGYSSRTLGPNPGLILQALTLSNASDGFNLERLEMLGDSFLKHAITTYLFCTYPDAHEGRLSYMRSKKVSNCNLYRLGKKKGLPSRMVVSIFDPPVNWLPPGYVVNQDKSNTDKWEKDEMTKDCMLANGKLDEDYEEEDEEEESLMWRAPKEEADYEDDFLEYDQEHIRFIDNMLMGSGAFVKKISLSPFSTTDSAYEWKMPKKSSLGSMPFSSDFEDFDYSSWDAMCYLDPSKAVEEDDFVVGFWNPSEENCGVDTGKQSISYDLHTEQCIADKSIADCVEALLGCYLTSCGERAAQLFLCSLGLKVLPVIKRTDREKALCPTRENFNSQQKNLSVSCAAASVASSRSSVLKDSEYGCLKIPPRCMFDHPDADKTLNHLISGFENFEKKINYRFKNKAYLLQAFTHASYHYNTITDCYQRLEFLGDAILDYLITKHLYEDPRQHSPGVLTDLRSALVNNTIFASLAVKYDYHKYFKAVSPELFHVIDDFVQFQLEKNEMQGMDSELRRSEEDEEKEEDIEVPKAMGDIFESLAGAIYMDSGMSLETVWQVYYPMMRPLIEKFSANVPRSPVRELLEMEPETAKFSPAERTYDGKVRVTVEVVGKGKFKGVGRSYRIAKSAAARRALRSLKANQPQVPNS
inactive: nilotinib 0.014 | [1] -0.014 | dasatinib -0.005 | [2] 0.045 | [3] -0.03 | quisinostat -0.072 | tipifarnib 0 | [4] 0.051 | [5] 0.045 | [6] -0.068

CHORDC1 (UniProt Q9UHD1)
inactive: nilotinib 0.024 | [1] -0.003 | dasatinib 0.016 | [2] 0.034 | [3] 0.008 | quisinostat 0.018 | tipifarnib 0.021 | [4] -0.015 | [5] 0 | [6] -0.005

CSNK1G3 (UniProt Q9Y6M4)
Sequence of UniProt Q9Y6M4 (Q9Y6M4 whole entry, looked up): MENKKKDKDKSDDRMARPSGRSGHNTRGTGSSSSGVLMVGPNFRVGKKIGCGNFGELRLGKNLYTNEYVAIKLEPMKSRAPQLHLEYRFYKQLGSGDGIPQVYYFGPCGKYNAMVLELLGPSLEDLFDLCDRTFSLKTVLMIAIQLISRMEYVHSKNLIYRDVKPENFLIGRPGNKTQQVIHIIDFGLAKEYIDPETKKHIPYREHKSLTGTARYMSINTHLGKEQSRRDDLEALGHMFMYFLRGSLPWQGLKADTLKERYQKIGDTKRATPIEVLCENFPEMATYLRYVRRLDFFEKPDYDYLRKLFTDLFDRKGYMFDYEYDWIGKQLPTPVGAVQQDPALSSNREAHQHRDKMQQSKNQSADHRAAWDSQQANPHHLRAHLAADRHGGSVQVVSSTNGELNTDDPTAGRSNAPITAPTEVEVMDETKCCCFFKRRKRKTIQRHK
active: [1] 0.428 | [2] 0.388 | [4] 0.397
inactive: nilotinib -0.029 | dasatinib 0.002 | [3] 0.014 | quisinostat -0.067 | tipifarnib 0.001 | [5] 0 | [6] 0.086

CUL1 (UniProt Q13616)
inactive: nilotinib 0.025 | [1] 0.022 | dasatinib 0.034 | [2] 0.028 | [3] 0.027 | quisinostat 0.017 | tipifarnib 0.001 | [4] -0.021 | [5] -0.011 | [6] -0.004

From the supplement of paper PMC10849652
